Assay results as given in PubChem BioAssay (Tox21).
Results filed as inconclusive are left out. Activity calls are given as the source filed them. Unless noted, calls follow the shape of the dose curve; as a rule, active = well fitted curve in the direction sought with a large enough effect in the repeat runs; inconclusive = weak or mixed curves; inactive = no such curve, though single readings can be large; an effect the other way counts as inactive or inconclusive.

Assays:
[1] = qHTS assay to identify small molecule agonists of the hypoxia (HIF-1) signaling pathway - cell viability counter screen (AID 1224844; calls by dose curve; also: nearly all actives have a fitted effect of over 50% in size)
How it was run: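 HRE-bla ME-180 cells in medium with 0.5% dialyzed FBS were preincubated 5 hrs at 37C, exposed to compounds for 17 hrs, then viability was read as CellTiter-Glo luminescence after 30 min at room temperature, in the reporter wells.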

[2] = qHTS assay to identify small molecule agonists of H2AX (AID 1224845; active = well fitted activation curve with a large enough effect in the signal ratio in the repeat runs, not every such curve was filed as active; the % refers to the signal ratio)
How it was run: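 Wild-type CHO-K1 cells plated overnight, then exposed 3 hr at 37C to compounds at 15 concentrations (0.76% DMSO). Lysed, then HTRF anti-pH2AX(S139)-cryptate/anti-H2AX-d2 detection after 24 hr at room temperature; emissions 665 and 620 nm.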

[3] = qHTS assay to identify small molecule agonists of the hypoxia (HIF-1) signaling pathway (AID 1224846; active = well fitted activation curve with a large enough effect in the signal ratio in the repeat runs, not every such curve was filed as active; the % refers to the signal ratio)
How it was run: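 HRE-bla ME-180 cells (beta-lactamase reporter under hypoxia response element) were plated at 2,000 cells/well in medium with 0.5% dialyzed FBS, rested 5 hrs, then given compounds in DMSO for 17 hrs at 37C, 5% CO2. Reporter induction was read with CCF4-AM FRET substrate.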

[4] = qHTS assay to identify small molecule agonists of H2AX - cell viability counter screen (AID 1224847; calls by dose curve; also: top concentration of the series differs between compounds; nearly all actives have a fitted effect of over 30% in size)
How it was run: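 After overnight plating of 1000 CHO-K1 cells per well, a 15-concentration compound series was applied for 3 hr at 37C. Luminescence from CellTiter-Glo, read following 30 min at room temperature, reflected cell viability.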

[5] = qHTS RealTime-Glo MT Cell Viability Assay in HepG2 cells - 24 hour (AID 1224867); also: nearly all actives have a fitted effect of over 50% in size
How it was run: (§1)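 HepG2 suspension premixed with RealTime-Glo reagents is plated at 600 cells per well and left 5 h at 37 C/5% CO2. Compounds in DMSO then go in, and bioluminescence reflecting viable cell number is recorded over 40 h.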

[6] = A CellTox Green Cytotoxicity Assay to monitor cytotoxicity in HEK293 cells - 0 hour (AID 1224869); also: nearly all actives have a fitted effect of over 50% in size
How it was run: (§2)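 HEK293 cells premixed with CellTox Green dye were seeded at 600 cells/well and left 5 h at 37 C/5% CO2 before pin transfer of 23 nL compound in DMSO. Fluorescence from dye bound to dead-cell DNA was read during 40 h treatment.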

[7] = qHTS RealTime-Glo MT Cell Viability Assay in HepG2 cells - 40 hour (AID 1224870); also: nearly all actives have a fitted effect of over 50% in size
How it was run: (§3)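 HepG2 cells mixed with RealTime-Glo MT reagents (NanoLuc plus cell-permeant prosubstrate) were seeded at 600 cells/well, incubated 5 h at 37 C/5% CO2, then pinned with compounds in DMSO; nonlytic luminescence tracked viability during 40 h treatment.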

[8] = A CellTox Green Cytotoxicity Assay to monitor cytotoxicity in HEK293 cells - 40 hour (AID 1224871); also: nearly all actives have a fitted effect of over 45% in size
How it was run: as §2

[9] = qHTS RealTime-Glo MT Cell Viability Assay in HEK293 cells - 16 hour (AID 1224872)
How it was run: (§4)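 Reads taken at 0, 8, 16, 24, 32 and 40 h from the same wells. HEK293 cells (600/well) carried RealTime-Glo reagents from seeding, with compound added after a 5 h settle at 37 C.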

[10] = qHTS RealTime-Glo MT Cell Viability Assay in HepG2 cells - 8 hour (AID 1224873); also: nearly all actives have a fitted effect of over 55% in size
How it was run: as §3

[11] = qHTS RealTime-Glo MT Cell Viability Assay in HEK293 cells - 40 hour (AID 1224874); conditions: RealTime-Glo luminescence; max response: active compounds read low; also: nearly all actives have a fitted effect of over 50% in size
How it was run: (§5)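 HEK293 cells mixed with RealTime-Glo reagents (NanoLuc plus cell-permeant prosubstrate) at 600 cells/well, preincubated 5 h at 37 C/5% CO2, then given 23 nL compound in DMSO. Nonlytic luminescence from viable cells was read at 0, 8, 16, 24, 32 and 40 h.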

[12] = A CellTox Green Cytotoxicity Assay to monitor cytotoxicity in HEK293 cells - 24 hour (AID 1224875); also: nearly all actives have a fitted effect of over 45% in size
How it was run: as §2

[13] = A CellTox Green Cytotoxicity Assay to monitor cytotoxicity in HepG2 cells - 16 hour (AID 1224876); also: nearly all actives have a fitted effect of over 45% in size
How it was run: (§6)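 HepG2 cells were seeded together with the CellTox Green dye at 600 cells/well, left 5 h at 37 C/5% CO2, then given compounds in DMSO. Fluorescence from dye bound to dead-cell DNA was read repeatedly over 40 h of treatment at 37 C.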

[14] = A CellTox Green Cytotoxicity Assay to monitor cytotoxicity in HepG2 cells - 24 hour (AID 1224878); also: nearly all actives have a fitted effect of over 45% in size
How it was run: as §6

[15] = A CellTox Green Cytotoxicity Assay to monitor cytotoxicity in HepG2 cells - 40 hour (AID 1224879); also: nearly all actives have a fitted effect of over 40% in size
How it was run: as §6

[16] = qHTS RealTime-Glo MT Cell Viability Assay in HEK293 cells - 0 hour (AID 1224880)
How it was run: as §5

[17] = qHTS assay to identify small molecule agonists of the estrogen related receptor (ERR) signaling pathway from Tox21 library (AID 1224849; calls by dose curve; also: nearly all actives have a fitted effect of over 15% in size); conditions: ERR reporter cell line, ONE-Glo luciferase, 18 h; at 92.4 µM (top of the series) unless noted
How it was run: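 ERR reporter cell line (NTP) seeded, rested 6 h at 37 C/5% CO2, then pinned with Tox21 compounds in DMSO. After 18 h at 37 C, ONE-Glo luciferase luminescence was read following 30 min at room temperature.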

[18] = qHTS RealTime-Glo MT Cell Viability Assay in HEK293 cells - 32 hour (AID 1224868)
How it was run: as §4

[19] = qHTS assay to identify small molecule antagonists of the estrogen related receptor (ERR) signaling pathway from Tox21 library (AID 1224848); also: nearly all actives have a fitted effect of over 50% in size
How it was run: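 Screening used an ERR reporter line supplied by NTP, exposed for 18 h at 37 C to library compounds delivered in DMSO. Signal was luciferase luminescence developed with ONE-Glo at room temperature for 30 min.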

[20] = qHTS RealTime-Glo MT Cell Viability Assay in HepG2 cells - 32 hour (AID 1224877); also: nearly all actives have a fitted effect of over 55% in size
How it was run: as §1
% is scaled to controls: 0 for no effect and ±100 for the full control effect.

CCCCN(CCCC)C(C(N)=O)c1ccc(OC)cc1 (centres undefined)
inactive: Potency [1] | Potency [2] | outcome [3] | Potency [4] | Potency [5] | Potency [6] | Potency [7] | Potency [8] | Potency [9] | Potency [10] | max response [11] -24.8% | Potency [12] | Potency [13] | Potency [14] | Potency [15] | Potency [16]

COc1ccccc1Oc1c(NS(=O)(=O)c2ccc(C(C)(C)C)cc2)nc(-c2ncccn2)nc1OCCO
inactive: Potency [1] | Potency [2] | outcome [3] | activity change, positive = activation [17] -21.1% [at 42.5 µM] | Potency [5] | Potency [18] | Potency [6] | Potency [8] | Potency [9] | Potency [10] | max response [11] -19.3% | Potency [12] | Potency [13] | Potency [14] | Potency [15] | Potency [16]

CC(=O)Nc1ccc(C)cc1C
inactive: Potency [1] | Potency [2] | Potency [4] | Potency [19] | activity change, positive = activation [17] 0.262% | Potency [5] | Potency [18] | Potency [6] | Potency [7] | Potency [9] | Potency [10] | max response [11] -0.695% | Potency [12] | Potency [13] | Potency [20] | Potency [14] | Potency [15] | Potency [16]

CN1C(=O)OC(C)(C)C1=O
inactive: Potency [1] | Potency [2] | Potency [4] | Potency [19] | activity change, positive = activation [17] 4.82% | Potency [5] | Potency [6] | Potency [9] | Potency [10] | max response [11] 0.839% | Potency [12] | Potency [13] | Potency [20] | Potency [14] | Potency [15] | Potency [16]

O=c1[nH]c2ccc(Cl)cc2o1
inactive: Potency [1] | Potency [2] | Potency [4] | Potency [19] | activity change, positive = activation [17] 4.04% | Potency [5] | Potency [18] | Potency [6] | Potency [7] | Potency [8] | Potency [9] | Potency [10] | max response [11] -0.887% | Potency [12] | Potency [13] | Potency [20] | Potency [14] | Potency [15] | Potency [16]

CCCCCCCCCCC(=O)O
inactive: Potency [1] | Potency [2] | outcome [3] | Potency [4] | Potency [5] | Potency [18] | Potency [6] | Potency [7] | Potency [9] | Potency [10] | max response [11] 3.53% | Potency [12] | Potency [13] | Potency [20] | Potency [14] | Potency [15] | Potency [16]

CC(CCC(=O)O)C(=O)O (centres undefined)
inactive: Potency [1] | Potency [2] | Potency [4] | Potency [19] | activity change, positive = activation [17] 3.47% | Potency [5] | Potency [18] | Potency [6] | Potency [7] | Potency [10] | max response [11] 0% | Potency [12] | Potency [13] | Potency [20] | Potency [14] | Potency [15] | Potency [16]
